JMJD2A Tudor = qHTS Assay for Inhibitors of JMJD2A-Tudor Domain | AID 504339, 2011 | Potency, µM (highest dose often 114 µM), hits mostly inhibitors | AlphaScreen JMJD2A-Tudor / H3K4me3 peptide binding | Lysine-specific demethylase 4A (Homo sapiens), O75164 | 390,000 tested, 4.4% active; further: nearly all actives have a fitted effect of over 50% in size
L3MBTL1 inh = qHTS Assay for the Inhibitors of L3MBTL1; Lethal(3)malignant brain tumor-like protein 1 (Homo sapiens), Q9Y468; AlphaScreen L3MBTL1–H3K9me1 peptide binding; Potency, µM (highest dose often 57.1 µM), hits mostly inhibitors; 230,000 tested, 0.66% active; AID 485360, 2010; further: nearly all actives have a fitted effect of over 60% in size
Target sequence (Q9Y468 whole entry, looked up): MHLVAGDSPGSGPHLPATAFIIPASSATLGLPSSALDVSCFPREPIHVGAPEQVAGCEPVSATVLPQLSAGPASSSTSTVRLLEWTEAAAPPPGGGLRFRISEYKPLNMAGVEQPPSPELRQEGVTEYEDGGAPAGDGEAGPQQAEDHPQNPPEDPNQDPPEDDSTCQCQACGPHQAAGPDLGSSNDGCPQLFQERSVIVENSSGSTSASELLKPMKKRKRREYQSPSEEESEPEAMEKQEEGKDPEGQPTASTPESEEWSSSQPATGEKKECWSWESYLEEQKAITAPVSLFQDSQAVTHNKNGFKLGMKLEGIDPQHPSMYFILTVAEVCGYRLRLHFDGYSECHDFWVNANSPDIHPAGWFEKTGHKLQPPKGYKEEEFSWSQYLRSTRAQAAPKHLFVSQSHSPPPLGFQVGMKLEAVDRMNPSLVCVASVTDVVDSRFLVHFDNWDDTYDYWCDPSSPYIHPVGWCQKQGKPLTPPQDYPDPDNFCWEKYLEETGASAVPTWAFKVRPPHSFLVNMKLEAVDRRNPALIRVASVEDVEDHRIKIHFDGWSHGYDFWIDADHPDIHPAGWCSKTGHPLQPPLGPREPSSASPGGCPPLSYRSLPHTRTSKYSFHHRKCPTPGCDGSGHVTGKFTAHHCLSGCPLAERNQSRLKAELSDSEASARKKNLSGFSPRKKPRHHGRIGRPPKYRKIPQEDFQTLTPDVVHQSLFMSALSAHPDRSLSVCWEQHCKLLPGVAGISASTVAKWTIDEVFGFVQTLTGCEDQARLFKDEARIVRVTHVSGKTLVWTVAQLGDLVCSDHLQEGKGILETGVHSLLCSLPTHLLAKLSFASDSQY
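AlphaScreen assay: L3MBTL1 (50 nM final) was preincubated 30 min at room temperature with biotinylated H3(1-15)K9me1 peptide (75 nM final), then 30 min with library compounds; streptavidin donor and nickel chelate acceptor beads (10 ug/mL final) added, 30 min dark.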
G9a block = qHTS Assay for Inhibitors of Histone Lysine Methyltransferase G9a. G9a H3K9 monomethylation, AlphaScreen, 2 h. 350,000 tested, 8.8% active. Potency, µM (top dose mostly 102 µM), actives largely listed as inhibitors; further: nearly all actives have a fitted effect of over 75% in size
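Enzyme 20 nM + cpd, 15 min RT; add b-H3K9 pep 500 nM / SAM 20 uM; 2 h RT; anti-H3K9me1 Ab 0.5 ug/mL + SA donor / anti-rabbit acceptor beads 20 ug/mL each, 10 min; AlphaScreen read.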
BAZ2B block = qHTS Assay for Inhibitors of BAZ2B. 360,000 tested, 4.4% active. Potency, µM (series often up to 114 µM), most hits filed as inhibitors. Bromodomain adjacent to zinc finger domain protein 2B (Homo sapiens), Q9UIF8. AlphaScreen BAZ2B-H3K14Ac peptide displacement; further: nearly all actives have a fitted effect of over 60% in size
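Compounds, titrated to a top concentration of 110 uM, were incubated 30 min at room temperature with preformed BAZ2B/acetyl-K14 H3 peptide complex (50 nM each). Proximity signal was measured by AlphaScreen after 20 min with beads.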
GLS inhibitor = qHTS for Inhibitors of Glutaminase (GLS); 410,000 tested, 0.21% active; Glutaminase kidney isoform, mitochondrial (Homo sapiens), O94925; AID 624170, 2012; GLS enzymatic activity, qHTS titration; Potency, µM (top dose mostly 45.5 µM), hits mostly inhibitors
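Two-point fluorescence kinetic (t0, 30 min RT) for hKGA; glutamate detected via glutamate oxidase–HRP–Amplex Red. Substrate: 1 mM L-glutamine solution; buffer 45 mM KH2PO4, pH 8.2.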
HP1b binding inh = HTS for Inhibitors of HP1-beta Chromodomain Interactions with Methylated Histone Tails; AlphaScreen HP1-beta / biotin-H3K9me3 peptide binding; 390,000 tested, 0.56% active; AID 540317, 2011; Chromobox protein homolog 1 (Homo sapiens), P83916; Potency, µM (titrated, usually from 114 µM), actives largely listed as inhibitors; further: nearly all actives have a fitted effect of over 70% in size
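AlphaScreen: HP1-beta (50 nM) preformed 30 min with biotin-H3(1-18)K9me3 peptide (50 nM) in PBS pH 7.4, 0.01% Tween-20. Compound added for 30 min at RT, then streptavidin donor/nickel chelate acceptor beads (10 ug/mL) for 30 min.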
A number is an active result; – = inactive; ? = inconclusive; · = no result given; ! = not active in a repeat; [ ] = dose if it differs, or a comment. Rows were chosen to be rich in hits. Some 10% of all compounds tested hit in one or more screens of this group. The call rests on the fitted dose curve; in most records, active means well fitted curve in the direction sought with a large enough effect; inconclusive means small, poorly fitted or top-dose-only effect, or another doubt; inactive means no such curve, though single readings can be large; an effect the other way counts as inactive or inconclusive.

SMILES	JMJD2A Tudor	L3MBTL1 inh	G9a block	BAZ2B block	GLS inhibitor	HP1b binding inh
O=C1CC(c2ccc(Cl)cc2)CC(=O)C1CS(=O)(=O)c1ccccc1 (stereo unspecified)	–[11.4 µM]	·	4µM	79µM	?	–
Cc1cc(NC(=O)Cn2nc(-c3ccccc3F)ccc2=O)ccc1-n1cnnn1	–	–	56.2µM	–	–	–
Cc1ccc(-c2nc(C#N)c(N3CCCCC3)o2)cc1	–	–	20µM	?	–	–
CN(C)c1ccc(/C=C(/C(=O)c2ccc(Cl)cc2Cl)n2cncn2)cc1	?	–	–	50µM	–	–
CCC(C(=O)O)n1ccc2cc(S(=O)(=O)N3CCCCC3)ccc21 (stereo unspecified)	–	·	–	–	–	–
CC(=O)c1ccc(NC(=O)Cn2c(-n3nc(C)cc3C)nc(C)c(C)c2=O)cc1	–	·	4µM	–	–	–
Cc1cc(C)c(NC(=O)CSc2ccnc(=O)[nH]2)c(C)c1	–	·	–	–	–	–
C=CCN1CCN(C(c2ccc(OC)c(OC)c2)c2nnnn2C(C)(C)C)CC1 (stereo unspecified)	–	–	50.1µM	79.4µM	–	–
C=CCn1c(SCC(=O)c2cccs2)nnc1-c1cccc(OC)c1	89µM	·	?	–	–	–
Cc1cc(C)c(Cn2c(=O)n(CCCC(=O)NCc3ccco3)c(=O)c3sccc32)c(C)c1	–	·	–	–	–	–
CSc1n[nH]c(NC(C)=O)n1	11µM	–	–	?	–	–
COc1ccc(-n2c(-c3ccc(Br)cc3)n[nH]c2=S)cc1	31.6µM	–[2.29 µM]	–[0.501 µM]	–	–	–
COC(=O)/C=C/c1ccccc1S(=O)(=O)N(Cc1ccccc1)Cc1ccco1	56µM!	·	–[12.7 µM]	50µM	–	–
O=c1[nH]cc(CCc2ccccc2)c2ncncc12	–	·	·	·	·	–
COc1cc(Cl)c(C)cc1NC(=O)C1CCCN(c2ncnc3onc(-c4ccc(F)cc4)c23)C1 (stereo unspecified)	–	·	–	–	–	–
Cc1ccc(-n2cc(CN(C)Cc3nccn3C)c(-c3ccc(F)cc3)n2)cc1	45µM	–	·	20µM	–	?
CCCCNc1nc(Oc2ccc(=O)n(-c3ccccc3)n2)nc(N(C)C)n1	–	·	–	–	–	–
COc1cc(C)c(CN2CCSCC2)cc1C	32µM	–[2.29 µM]	–[0.501 µM]	?	–	–
Cc1cc(-c2ccc(C)c(S(=O)(=O)NC(c3cccs3)C(C)C)c2)on1 (stereo unspecified)	–	·	–	–	–	–
c1ccc2c(c1)ncn2CCn1cnc2ccccc21	–	–	–	–	–	–
Cc1cccc(NC(=O)Nc2nnc(N(C)Cc3ccccc3)s2)c1	–	·	–	–	–	–
COc1cc(/C=C2/C(=O)NN(c3cccc(Cl)c3)C2=O)cc(OC)c1O	50.1µM	–	14.1µM	28.2µM	–	?
CCCc1cc(=O)[nH]c(SCC(=O)CSc2nc(CCC)cc(=O)[nH]2)n1	–	–	56µM	–	–	–
Cc1nc2nc(C)c(CCC(=O)NCCCN3CCN(c4cccc(Cl)c4)CC3)c(C)n2n1	?	–	50µM!	?	–	–
COc1ccc(OC)c(-c2csc(-c3c(N)c(C(=O)c4ccc(Cl)cc4)n4ccccc34)n2)c1	–	·	–	–	–	–
SMILES	JMJD2A Tudor	L3MBTL1 inh	G9a block	BAZ2B block	GLS inhibitor	HP1b binding inh
CC(C)C1Cc2c(sc3c2c(=O)n(-c2ccccc2)c2n[nH]c(=S)n32)CO1 (stereo unspecified)	20µM	·	1.3µM	–	–	–
OCCNCc1ccc(-c2ccccc2)cc1	–	–	–	–	–	–
COCc1cc(=O)[nH]c(Nc2nc3ccccc3o2)n1	79µM	–	–	40µM	–	–
NC1=NN=C(N2N=C(c3ccco3)CC2(O)C(F)(F)F)n2ncnc2C1 (stereo unspecified)	–	–	–	79.4µM	–	–
CCn1c(-c2ccc(N)cc2)nc2ccccc21	–	·	–	–	–	–
Cc1nc(-c2ccccc2)sc1CCNC(=O)C(=O)Nc1ccc2c(c1)OCO2	–	·	–	–	–	–
Nc1c2ccccc2nc2ccccc12	–	–	?	–	–	–
Cc1ccc(S(=O)(=O)c2nc(-c3ccccc3)oc2N2CCC(C(N)=O)CC2)cc1	–	·	·	?	–	–
COC1CCCCC1Nc1cc(C)cc(C)c1 (stereo unspecified)	18µM	·	14µM	35µM	–	18µM
CC(=O)OC1C2CCC1C([N+]1(C)CCCCC1)CC2 (stereo unspecified)	25µM	·	32µM	–	–	71µM
CCN(CC)C1=N/C(=C\c2ccco2)C(=O)N1c1ccccc1	–	–	28µM	?	–	–
CC[C@@H](C)[C@@H](C(=O)Nc1ccc(C)cc1)N1Cc2ccccc2C1=O	–	·	–	–	–	–
CCC(C)NC(=O)CSc1nnc(-c2ccc(C)cc2)c(-c2ccc(C)cc2)n1 (stereo unspecified)	–	·	–	–	–	–
COc1ccc(C2CC(c3ccccc3)=NN2C(=O)COC(=O)c2cccnc2)cc1 (stereo unspecified)	–	–	17.8µM	–	–	–
O=S(=O)(NCC(c1ccco1)S(=O)(=O)c1cccs1)c1ccc(Cl)cc1 (stereo unspecified)	–	·	–	–	–	–
Cc1cccc(C)c1NC(=O)Nc1cccs1	–	·	50µM	–	–	–
Cc1ccc2nc(NC(=O)C3CCN(S(=O)(=O)c4cccc5nsnc45)CC3)sc2c1	–	–	–	?	–	–
O=c1c(O)c(-c2ccc(O)cc2O)oc2cc(O)cc(O)c12	·	?	40µM!	50µM	·	·
Cc1c(OCC(=O)NCCCn2ccnc2)ccc2c3c(c(=O)oc12)CCC3	–	·	–	–	–	–
COc1ccc2oc(=O)cc(CN3CCN(c4ccccc4OC)CC3)c2c1	–	·	–	–	–	–
COc1ccc(-c2nnc(SCC#CCO)o2)cc1OC	?	–	15.8µM	–	–	–
Cc1cc(Br)ccc1SCC(=O)OCC(=O)N1CCN(C(=O)c2ccco2)CC1	–	–	44.7µM	?	–	–
Cc1ccc(C)c(Cn2nnc(C(=O)NCc3ccccc3)c2N)c1	–	·	–	–	–	–
Cc1c(-c2cc(Br)ccc2O)nc2cc3c(cc2c1C)OCO3	–	·	44.7µM	–	–	–
